Data on ten compounds can be found in paper PMC5540273 (PLoS ONE, 2017).

Among the test systems are DDR1; DDR2; DMPK; DYRK1A; DYRK1B; DYRK2; EGFR; EIF2AK1; EPHA1; EPHA2; EPHA3; EPHA4; EPHA5; EPHA6.
Common to all, as to settings: concentration: 1 μM,replicates: in singlicate; n = 1
In another assay the test system is T1, DCAMKL2.
T1 construct: gene DCLK2

For another assay, the system named is T2, DCAMKL3.
T2 construct: gene DCLK3

Another assay concerns T3, DLK.
T3 construct: gene MAP3K12

For another assay, the system named is T4, DMPK2.
T4 construct: gene CDC42BPG

Another assay concerns T5, DRAK1.
T5 construct: gene STK17A

The test system of a further assay is T6, DRAK2.
T6 construct: gene STK17B
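Further: KINOMEscan kinase panel screen.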

On to `CCN1CCN(CCCC(=O)Nc2n[nH]c3nc(-c4ccc(O)cc4)c(Br)cc23)CC1` [SB-731579], for which the “%Inh” value in the assay on DCAMKL2 came out at 18%; in the assay on DCAMKL3, 99.1%; with DDR1, 38%; in the assay on DDR2, 41%; with DLK, 8%; in the assay on DMPK2 it was 0%. In addition, the “%Inh” value in the assay with DMPK worked out at 89%; with DRAK1 it was 44%; in the assay with DRAK2, 0%; with DYRK1A it was 38%; in the assay with DYRK1B, 77%; in the assay with DYRK2, 74%. Further, the “%Inh” value is recorded as 0% in the assay with EGFR; 71% in the assay with EIF2AK1; 0% in the assay with EPHA1; 0% in the assay with EPHA2; 6% in the assay on EPHA3; 0% in the assay on EPHA4. Besides, the “%Inh” value in the assay with EPHA5 and in the assay with EPHA6 was 0% in each case.

As to `OCCn1cc(-c2cnc3nnn(Cc4ccc5ncccc5c4)c3n2)cn1`, the “%Inh” value in the assay with DCAMKL2 was 0%; in the assay on DCAMKL3 it was 0%; in the assay on DDR1, 0%; with DDR2, 4%; in the assay with DLK, 0%; in the assay on DMPK2 it was 0%. Also, the “%Inh” value turned out to be 0% in the assay with DMPK; 10% in the assay with DRAK1; 12% in the assay on DRAK2; 0% with DYRK1A; 19% in the assay with DYRK1B; 0% in the assay with DYRK2. The “%Inh” value in the assay with EGFR, in the assay with EIF2AK1, in the assay with EPHA1, with EPHA2, in the assay on EPHA3 and in the assay with EPHA4 was 0% throughout. Moreover, the “%Inh” value with EPHA5 and in the assay on EPHA6 was 0% throughout.

On to `Cc1cccc(-c2nc(Nc3ccncc3)c3sccc3n2)n1` [GW869641], for which the “%Inh” value with DCAMKL2 came to 21%; in the assay with DCAMKL3, 18%; in the assay with DDR1 it was 55%; in the assay on DDR2, 66%; with DLK it was 0%; with DMPK2 it was 98.5%. The “%Inh” value in the assay with DMPK came out at 18%; in the assay with DRAK1, 2%; with DRAK2, 13%; in the assay with DYRK1A, 20%; in the assay with DYRK1B it was 9%; in the assay with DYRK2 it was 35%. Also, the “%Inh” value in the assay on EGFR is given as 16%; with EIF2AK1, 17%; in the assay on EPHA1, 0%; with EPHA2, 0%; in the assay on EPHA3, 26%; with EPHA4, 8%. Further, the “%Inh” value in the assay with EPHA5 was found to be 23%; in the assay with EPHA6, 16%.

With `COc1cc2nccc(Nc3ccc(Oc4ccccc4)cc3)c2cc1OC.Cl` [GI261656], the “%Inh” value is 0% with DCAMKL2; 1% in the assay on DCAMKL3; 0% in the assay with DDR1; 22% with DDR2; 34% with DLK; 6% in the assay with DMPK2. Also, the “%Inh” value amounted to 0% in the assay on DMPK; 0% in the assay with DRAK1; 0% in the assay on DRAK2; 0% in the assay on DYRK1A; 18% in the assay on DYRK1B; 9% in the assay on DYRK2. Moreover, the “%Inh” value with EGFR worked out at 88%; in the assay with EIF2AK1, 0%; with EPHA1 it was 0%; with EPHA2, 5%; with EPHA3, 0%; in the assay on EPHA4, 0%. Besides, the “%Inh” value in the assay on EPHA5 and with EPHA6 was 0% throughout.

Turning to `Cc1n[nH]c2cc(Nc3ccnc(Nc4cccc(CN5CCOCC5)c4)n3)ccc12` [GW682569], the “%Inh” value with DCAMKL2 is 0%; with DCAMKL3 it was 0%; with DDR1, 70%; with DDR2, 55%; in the assay on DLK, 52%; in the assay on DMPK2, 0%. The “%Inh” value came to 0% in the assay with DMPK; 53% in the assay on DRAK1; 16% with DRAK2; 2% in the assay with DYRK1A; 4% in the assay with DYRK1B; 25% in the assay on DYRK2. Moreover, the “%Inh” value in the assay on EGFR was 22%; in the assay on EIF2AK1 it was 0%; in the assay with EPHA1 it was 52%; in the assay on EPHA2, 14%; in the assay on EPHA3 it was 25%; with EPHA4 it was 17%. The “%Inh” value came out at 0% in the assay with EPHA5 and 17% in the assay on EPHA6.

Take `COc1cc2ncn(-c3cc(OCC4CCCCC4)c(C(N)=O)s3)c2cc1OC` [GSK204559]: the “%Inh” value in the assay on DCAMKL2 amounted to 25%; in the assay with DCAMKL3, 0%; in the assay with DDR1, 0%; in the assay on DDR2, 0%; in the assay with DLK, 31%; in the assay with DMPK2, 7%. For the same compound, the “%Inh” value with DMPK turned out to be 0%; in the assay on DRAK1, 0%; in the assay on DRAK2, 0%; in the assay with DYRK1A, 21%; with DYRK1B it was 11%; in the assay on DYRK2, 33%. For the same compound, the “%Inh” value stood at 38% in the assay on EGFR; 1% in the assay on EIF2AK1; 3% with EPHA1; 4% in the assay on EPHA2; 14% in the assay with EPHA3; 10% in the assay with EPHA4. Besides, the “%Inh” value with EPHA5 was 0%; with EPHA6, 11%.

`COc1cc2c(Nc3ccc(NC(=O)c4ccccc4)cc3)ncnc2cc1OCCCN1CCOCC1` [GSK301329]: the “%Inh” value with DCAMKL2 is reported as 26%; in the assay with DCAMKL3 it was 0%; with DDR1, 0%; with DDR2, 0%; in the assay on DLK, 89%; in the assay on DMPK2, 0%. For the same compound, the “%Inh” value in the assay with DMPK is reported as 0%; in the assay on DRAK1, 0%; in the assay on DRAK2, 0%; in the assay with DYRK1A, 25%; in the assay on DYRK1B, 0%; in the assay with DYRK2, 35%. Moreover, the “%Inh” value in the assay with EGFR is 90%; with EIF2AK1 it was 4%; with EPHA1, 3%; in the assay on EPHA2 it was 4%; in the assay on EPHA3, 0%; in the assay with EPHA4 it was 7%. Also, the “%Inh” value in the assay on EPHA5 turned out to be 0%; in the assay on EPHA6, 5%.

Regarding `O=C(Nc1cccc(Oc2ccc3nccn3n2)c1)Nc1cccc(C(F)(F)F)c1`, the “%Inh” value in the assay on DCAMKL2 is given as 15%; with DCAMKL3, 0%; in the assay on DDR1, 99.3%; in the assay on DDR2, 97.8%; in the assay with DLK it was 3%; in the assay on DMPK2, 15%. In addition, the “%Inh” value in the assay on DMPK turned out to be 0%; in the assay with DRAK1, 0%; with DRAK2 it was 0%; in the assay on DYRK1A, 0%; with DYRK1B it was 26%; in the assay on DYRK2, 8%. For the same compound, the “%Inh” value with EGFR is 23%; with EIF2AK1 it was 0%; in the assay with EPHA1, 21%; in the assay on EPHA2, 75%; in the assay on EPHA3, 8%; with EPHA4 it was 51%. The entries for the “%Inh” value in the assay with EPHA5 and in the assay with EPHA6 were 11% and 15%, respectively.

Turning to `N#Cc1cccc(C(=O)NC2CCN(c3ccnc(Nc4ccc(F)cc4)n3)C2)c1` (centres unmarked) [GSK1379708], the “%Inh” value in the assay on DCAMKL2 was 9%; in the assay on DCAMKL3 it was 9%; with DDR1 it was 0%; in the assay on DDR2, 0%; in the assay with DLK it was 35%; in the assay with DMPK2 it was 0%. The “%Inh” value in the assay on DMPK stood at 0%; with DRAK1, 0%; in the assay with DRAK2, 4%; in the assay with DYRK1A, 21%; with DYRK1B, 0%; in the assay with DYRK2, 0%. Besides, the “%Inh” value is 14% with EGFR; 0% in the assay on EIF2AK1; 1% in the assay with EPHA1; 0% in the assay on EPHA2; 0% in the assay with EPHA3; 0% with EPHA4. The “%Inh” value was determined as 0% in the assay on EPHA5 and 2% in the assay on EPHA6.

Regarding `O=C1NCCc2[nH]c(-c3ccncc3)cc21`, the “%Inh” value in the assay on DCAMKL2 was determined as 0%; with DCAMKL3 it was 91.8%; in the assay with DDR1 it was 17%; with DDR2 it was 0%; in the assay with DLK, 8%; in the assay with DMPK2 it was 0%. Besides, the “%Inh” value was determined as 13% in the assay with DMPK; 97.2% in the assay on DRAK1; 100% with DRAK2; 99.7% in the assay with DYRK1A; 97.6% in the assay on DYRK1B; 97.1% in the assay on DYRK2. In addition, the “%Inh” value in the assay with EGFR worked out at 0%; in the assay with EIF2AK1 it was 0%; in the assay with EPHA1 it was 2%; in the assay on EPHA2, 0%; in the assay on EPHA3, 0%; in the assay with EPHA4, 30%. Also, the results for the “%Inh” value with EPHA5 and in the assay on EPHA6 were 31% and 41%, respectively.
